MITF inh = blocks human microphthalmia-associated transcription factor; actives 0.91% (n = 650,000); AlphaScreen MITF homodimerization, bead proximity signal; inhibition, % at 2.6 µM; O75030; in the data active = inhibition above about 50%;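 note: 0% = vehicle wells with protein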
Target sequence (O75030 whole entry, looked up): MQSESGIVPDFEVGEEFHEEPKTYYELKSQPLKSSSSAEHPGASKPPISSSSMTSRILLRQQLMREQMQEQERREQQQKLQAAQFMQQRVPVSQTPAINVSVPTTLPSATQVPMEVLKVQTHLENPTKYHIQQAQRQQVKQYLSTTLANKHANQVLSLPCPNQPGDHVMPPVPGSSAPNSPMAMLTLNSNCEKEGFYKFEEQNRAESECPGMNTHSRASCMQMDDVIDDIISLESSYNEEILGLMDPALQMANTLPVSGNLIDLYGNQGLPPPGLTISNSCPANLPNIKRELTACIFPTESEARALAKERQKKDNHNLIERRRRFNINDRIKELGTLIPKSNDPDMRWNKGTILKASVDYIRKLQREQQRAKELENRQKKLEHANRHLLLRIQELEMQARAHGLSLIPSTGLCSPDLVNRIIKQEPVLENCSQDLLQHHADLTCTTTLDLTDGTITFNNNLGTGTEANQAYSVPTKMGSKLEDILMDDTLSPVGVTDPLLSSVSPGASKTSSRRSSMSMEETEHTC
GPR151 ag = activates the human receptor GPR151. Q8TDV0. PathHunter beta-arrestin GPR151 cells, luminescence. activation, % at 11.2 µM. actives 1% (n = 650,000). AID 1508602; in the data active = activation above about 4.9%;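 note: 0% = median of compound wells and 100% = cells with positive control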
TEAD-YAP block = TEAD-YAP interaction inhibition. HEK-TIYL cells, TEAD-Gal4/YAP UAS-luciferase luminescence. actives 1.4% (n = 640,000). inhibition, % at 9.12 µM; in the data active = inhibition above about 32%;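 note: 0% = median of test compound wells and 100% = reference inhibitor wells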
FBW7 activator = human FBW7 E3 ligase activation, primary screen; actives 0.13% (n = 650,000); normalized activity (activation), % at 26.1 µM; AlphaScreen FBW7–phospho-cyclin E peptide binding, activator screen; Q969H0; AID 1259310; in the data active = normalized activity above about 1.9%;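 note: purified mutant Fbw7 with reduced substrate affinity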
GPR151 conf act = human GPR151 activation, confirmation screen; shares compounds with GPR151 ag; GPR151 PathHunter beta-arrestin cells, luminescence, 90 min; % of EA-reagent control over plate median; activation, % at 11.2 µM; 6,700 tested, under 10 active;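 active = mean percent activation across replicates above the confirmation screen cutoff of 4.91%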
GPR119 counter = activates human GPR119 in a GPR151 counter-screen; shares compounds with GPR151 ag; actives 0.3% (n = 6,700); GPR119 PathHunter beta-arrestin cells, luminescence, 90 min; 0 = compound-well median, 100 = enzyme-acceptor control; activation, % at 11.2 µM; AID 1508611;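 active = mean percent activation in the counterscreen above 29.09%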;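 note: counterscreen on off-target GPR119 to flag nonselective hits from the GPR151 activator screen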
Numbers without * were called inactive; i = inactive; x = no result given; ! = a repeat was not active. In the library only some 3.5% were active in any assay of this set; here they are far more common.

SMILES	MITF inh	GPR151 ag	TEAD-YAP block	FBW7 activator	GPR151 conf act	GPR119 counter
Cc1nonc1CN(C)C(=O)C1CC12CCN(C(=O)Cc1cccc3ccccc13)CC2 (stereo not drawn)	i	0	6	0	x	x
CCOc1ccccc1/C=C1\N=C(c2cccc(C)c2)OC1=O	1	9.7*	-11	0	-1	0
CC(=O)N/C(N)=N/c1nc2cc(C)ccc2o1	11	5.4*!	-41	0	0	0
CC(=O)Nc1ccc(NC(=O)C(C)n2c(C)c3cnn(-c4ccccc4)c(=O)c3c2C)cc1 (stereo not drawn)	-6	-1	-9	0	x	x
CCOc1ccc(OCC)c(S(=O)(=O)N2CCN(c3ccc(F)cc3)CC2)c1	18	-1	6	0	x	x
CCOc1ccc(-c2nc3s/c(=C\c4ccccc4F)c(=O)n3n2)cc1	0	11*	-5	0	0	4
Cc1ccc(NC(=O)c2cc(F)c(F)cc2Cl)cc1S(=O)(=O)N1CCOCC1	5	5.2*	-6	0	0	7
Cc1ccc(O)c(NC(=O)c2cnn3cc(Br)cnc23)c1	1	7.5*	2	1	1	4
COc1ccc(N2C(=O)NC(=O)/C(=C/c3cccc(O)c3)C2=O)cc1	9	0	-1	0	x	x
COCCNC(=O)c1ccccc1NC(=O)C(C)N(c1ccc(OC)cc1)S(C)(=O)=O (stereo not drawn)	-10	6.7*	-3	0	0	-8
CCCOc1ccc(-c2ccc(C(=O)O)cc2)cc1	8	6.3*	-23	0	0	2
COc1cc(NS(=O)(=O)c2cc(C(=O)O)ccc2OC)cc(OC)c1	2	9.2*	10	0	0	8
Cc1ccccc1CN1CCN(C(=O)c2cccs2)CC1	45	1	-28	0	x	x
O=C1NC(c2ccccc2)=N/C1=C/c1ccccc1	-6	-1	-12	0	x	x
c1ccc2[nH]c(CNc3nc(Nc4ccncn4)nc4nc[nH]c34)nc2c1	-5	0	2	0	x	x
Cc1nc2sc(C(=O)Nc3cccc(C(F)(F)F)c3)c(C)c2c(=O)[nH]1	11	6.5*	2	0	1	-4
CCCN(CCC)CCCn1cnc2c([nH]c3ccc(OC)cc32)c1=O	-4	5.1*	-1	0	0	5
O=C(N/N=C/c1ccc(F)cc1)C(=O)Nc1cccc(Cl)c1	10	5.0*	1	0	1	12
COc1cc(C(=O)N2CCN(C3CCCC3)CC2)cc(OC)c1OC	-1	1	1	0	x	x
O=C(OCc1cccc([N+](=O)[O-])c1)c1ccc(-n2cnnn2)cc1	30	2	4	0	x	x
CCOCCCNCc1ccccc1F	38	5.2*	-4	0	0	3
Cc1ccc(CNCc2ccco2)cc1	24	7.0*	0	0	1	8
COc1cc2c(cc1OC)n(CC(=O)NCc1cccs1)n1c(C)cc(=O)nc21	1	2	3	0	x	x
Cc1cc(C)c(-n2c(O)c(/C=C3\C=CC=N3)c(=O)[nH]c2=O)c(C)c1	1	7.3*	46*	0	1	7
CCC(C)c1ccc(NC(=O)CSc2nnnn2-c2ccc(OC)cc2)cc1 (stereo not drawn)	13	5.6*	6	1	1	0
SMILES	MITF inh	GPR151 ag	TEAD-YAP block	FBW7 activator	GPR151 conf act	GPR119 counter
COc1ccccc1C(NC(=O)Cc1ccccc1)c1ccc2cccnc2c1O (stereo not drawn)	22	0	29	-1	x	x
Cc1nn(Cc2ccccc2Cl)c2sc(C(=O)O)cc12	-9	1	13	0	x	x
COC(=O)C1=CN(CC2CCCO2)C=C(C(=O)OC)C1c1cccc(F)c1 (stereo not drawn)	2	5.7*	-4	0	2	15
Cc1ccc(N2C(=O)CC(Sc3nc(-c4ccccc4)ccc3C#N)C2=O)cc1 (stereo not drawn)	10	1	-19	0	x	x
O=C(O)CCCCNS(=O)(=O)c1ccccc1C(F)(F)F	13	9.4*	-13	1	-1	-4
O=c1[nH]c2ccc(S(=O)(=O)NCc3ccco3)cc2o1	-2	6.0*	-3	0	0	4
Fc1ccccc1-c1cccc2ccc(N3CCN(c4ncnc5nc[nH]c45)CC3)nc12	-6	6.3*	-7	0	0	12
COc1cc(Nc2cccc(C(=O)NCCN(C(C)C)C(C)C)n2)cc(OC)c1OC	14	1	-1	0	x	x
O=C(NC1CC1)c1ccc(-c2cnc3c(Nc4ccccc4)nccn23)cc1	-2	1	4	0	x	x
COc1cc2[nH]c(=S)n(C3CC(C)(C)NC(C)(C)C3)c(=O)c2cc1OC	11	7.2*	-2	0	0	9
Brc1cccc(Nc2nc(-c3ccccn3)cs2)c1	1	22*	-14	0	0	-12
O=C(CSc1nncc(=O)[nH]1)Nc1ccc(Cl)cc1	3	4	15	0	x	x
COC(=O)CSc1nnc(Cn2cnc3ccccc32)n1-c1ccccc1Cl	-6	1	-1	0	x	x
COc1ccc(-n2nc3c(c2NC(=O)CCC2CCCC2)CS(=O)(=O)C3)cc1	-3	17*	-5	0	1	9
Cc1cc(=O)[nH]c(N/N=C/C=C2\N(C)c3ccccc3C2(C)C)n1	24	5.0*	6	-1	0	-3
CN(C)c1ccc(C2C3=C(CC(C)(C)CC3=O)Nc3ccccc3N2C(=S)Nc2ccccc2)cc1 (stereo not drawn)	-3	0	-39	0	x	x
O=c1c(NC2CC2)c(N2CCN(c3ccc4cccc(-c5ccccc5F)c4n3)CC2)c1=O	3	5.3*	60*	0	1	31*
Cc1ccccc1-c1cnnc(NCC2COCCO2)n1 (stereo not drawn)	3	7.4*	-1	0	1	2
COc1ccc(OC)c2c1sc(=NC(=O)c1ccco1)n2C	-15	5.3*	-13	0	1	6
COc1ccccc1C(=O)Nc1ccc(I)cc1Cl	-23	7.2*	-20	0	0	12
O=C(CN1CCC(n2nnc3ccccc32)CC1)N1CCOCC1	12	-1	3	0	x	x
CCOC(=O)N(CC#N)c1ccc(C)cc1	6	0	-4	0	x	x
Cn1cccc1CN1CCN(S(C)(=O)=O)CC1	22	0	-9	0	x	x

Screens as filed in PubChem.
